Results filed as inconclusive are left out. A number with no mark means an inactive call. The source made the active and inactive calls. Calls come from the whole dose curve; as a rule, active = well fitted inhibition curve with a large enough effect in the repeat runs; inconclusive = weak or mixed curves; inactive = no such curve, though single readings can be large or run the other way.

The source of these data is PubChem BioAssay (NCATS).
% is set by controls: 0 for no effect and ±100 for the full control effect; potency is the fitted concentration of half-maximal effect.

The experiment deals with Cytochrome P450 2C9 (Homo sapiens) (UniProt P11712). Description: Cytochrome P450 family 2 subfamily C member 9 (CYP2C9) small molecule antagonists: luciferase biochemical (cell-free) qHTS assay (AID 1645842). Note: nearly all actives have a fitted effect of over 55% in size. Conditions: P450-Glo CYP2C9 enzyme assay, luciferin luminescence; series mostly up to 57.4 µM; activity change, negative = inhibition: at the top concentration. As for the experimental part: National Center for Advancing Translational Sciences [NCATS] Assay Overview: Cytochrome P450 (CYP) enzymes are membrane-bound hemeproteins that play a key role in metabolism of drugs and xenobiotics. Assaying the effect of chemicals on CYP isozymes is useful to minimize the adverse drug reactions and toxicities in drug development process. Chemical compounds were tested for their effect on CYP enzyme activities by using P450-Glo (TM) screening systems (Promega Corporation, Madison, WI). These systems provide a luminescent method containing proluciferin substrates and are converted to luciferin products by CYP isozymes. The luciferin products formed are detected with a luciferin detection reagent, and the amount of light produced is proportional to CYP activity. P450-Glo (TM) CYP2C9 screening system (Catalog. No. V9790) was used to detect the compounds that interfere in CYP2C9 activity.
Sequence of Cytochrome P450 2C9 (Homo sapiens) (P11712 whole entry, looked up): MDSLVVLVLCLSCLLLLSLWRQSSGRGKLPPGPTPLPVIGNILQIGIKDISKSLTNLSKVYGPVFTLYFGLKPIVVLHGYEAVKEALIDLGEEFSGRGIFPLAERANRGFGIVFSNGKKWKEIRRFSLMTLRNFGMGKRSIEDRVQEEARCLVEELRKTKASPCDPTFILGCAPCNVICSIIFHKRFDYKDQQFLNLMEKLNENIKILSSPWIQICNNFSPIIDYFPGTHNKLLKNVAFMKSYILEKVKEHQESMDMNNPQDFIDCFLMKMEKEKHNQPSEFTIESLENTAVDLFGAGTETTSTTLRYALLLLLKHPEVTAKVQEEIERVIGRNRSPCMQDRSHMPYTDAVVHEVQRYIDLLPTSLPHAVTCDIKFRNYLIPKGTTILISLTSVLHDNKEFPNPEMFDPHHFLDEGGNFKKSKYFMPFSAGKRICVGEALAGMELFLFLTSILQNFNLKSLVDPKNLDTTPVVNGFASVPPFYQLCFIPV
Assay Protocol Summary: Two ul of enzyme-substrate mix supplemented with 0.4% Bovine Serum Albumin was dispensed into medium binding white/solid 1536-well plates (Greiner Bio-One North America Inc., Monroe, NC) using a Flying Reagent Dispenser (FRD, Aurora Discovery, San Diego, CA). […] The assay plates were incubated at room temperature for 10 min. Then 2 ul of NADPH regeneration solution was added to each well of the assay plates using an FRD and incubated at 37C for 1 h. The reaction was stopped by adding 4 ul of detection reagent using an FRD and after 20 min incubation at room temperature, the luminescence signal was measured using a ViewLux plate reader (Perkin Elmer, Shelton, CT). Data were expressed as relative luminescence units.
A general note: qHTS replaces the single test concentration by a dilution series.
Take `COc1ccccc1NC(=O)c1oc2ccccc2c1NC(=O)c1ccccc1C(F)(F)F`: the Potency is 2.68 µM (active).
Same read-out and setting: the result for `CC1=C(C(=O)Nc2nnc(C)s2)C(c2ccccc2Cl)N=C(Nc2nc3ccccc3o2)N1` (stereo not given) reads 9.52 µM (active).
On to `CCC(Sc1nc2nccnc2c(=O)n1Cc1ccc(C)cc1)C(=O)NC1CCCCC1` (stereo not given), for which the Potency is 9.52 µM (active).
Same read-out and setting: the result for `CC1=C(C(=O)Nc2cccc(C(N)=O)c2)C(c2ccccc2Cl)N=C(Nc2nc3ccccc3o2)N1` (stereo not given) reads 0.19 µM (active).
The same measure, in the same setting: the result for `Cc1cccn2c(=O)cc(CSc3nnc(NC(=O)COc4ccccc4)s3)nc12` reads 6.74 µM (active).
`CCN(CC)C(=O)[C@]1(c2ccccc2)C[C@H]1CN`: the “activity change, negative = inhibition” value is -10.7%.
Take `COc1ccc(CC2c3cc(OC)c(OC)cc3CCN2CCC(=O)OCCCCCOC(=O)CCN2CCc3cc(OC)c(OC)cc3C2Cc2ccc(OC)c(OC)c2)cc1OC` (stereo not given): the Potency is 21.3 µM (active).
Consider `COc1cc(C(c2c(C)[nH][nH]c2=O)c2c(C)[nH][nH]c2=O)ccc1OC(=O)c1ccccc1F`, for which the Potency was 10.7 µM (active).
Take `Cc1ccc(CNC(=O)C(C)n2nc(C)c3sc4ccccc4c3c2=O)cc1` (stereo not given): the Potency is 2.39 µM (active).
The same measure, in the same setting: next, `COc1ccc(CCNc2nc(SCc3ccccc3F)nc3ccccc23)cc1OC`: 0.849 µM (active).
The same measure, in the same setting: the result for `COc1ccc(Cn2c(CCC(=O)Nc3cccc(OC)c3)nc3cccnc32)cc1` reads 4.77 µM (active); that for `CC(C)c1ccc(NC(=O)CSC2=Nc3ccccc3C3=NC(CC(=O)NC4CCCCC4)C(=O)N23)cc1` (stereo not given), 12 µM (active).
In the case of `O=c1cc2nc(-c3cccs3)nc(SCCOc3ccc(Cl)cc3)n2[nH]1`, the Potency was 19 µM (active).
`CCOc1ccc(NC(=O)Cn2cc(C(=O)c3ccco3)c3ccccc32)cc1`: the Potency is 4.77 µM (active).
On the same count and under the same terms, next, `Cc1oc(-c2ccccc2F)nc1Cn1c(SCc2ccccc2F)nc2ccncc21`: 9.52 µM (active).
Still for that read-out and setting: the result for `COc1ccc(C(C)=O)cc1CSc1nc(NCc2ccccc2)c2ccccc2n1` reads 2.13 µM (active); that for `O=c1c2c(on1Cc1ccccc1)CCNCC2`, 10.7 µM (active).
Still for that read-out and setting: next, `CC(=O)c1ccc(NC(=O)C2CCN(c3nnc(C)c4c(C)n(-c5ccccc5)nc34)CC2)cc1`: 7.56 µM (active).
Regarding `CCOCCCNC(=O)C(=O)Nc1c2c(nn1-c1ccc(OC)cc1)CSC2`, the Potency was 10.7 µM (active).
Regarding `Nc1c(-c2nc(-c3ccc4c(c3)OCO4)cs2)c2ccccn2c1C(=O)c1ccccc1`, the Potency is 0.425 µM (active).
The same measure, in the same setting: the result for `CCOc1ccccc1CNC(=O)C1CCN(S(=O)(=O)c2c(C)noc2/C=C/c2ccccc2F)CC1` reads 0.151 µM (active); that for `O=c1[nH]c2ccc(S(=O)(=O)Nc3cc(Cl)ccc3O)cc2o1`, 9.52 µM (active); that for `CCNC(=O)N1CCN(C(=O)c2cnc3cc(OC)ccc3c2N2CCC(C)(C#N)CC2)CC1`, 2.39 µM (active).
Still for that read-out and setting: the result for `CC1(C#N)CCN(c2c(C(=O)N3CCC(C(=O)C4CC4)CC3)cnc3ccc(F)cc23)CC1` reads 1.9 µM (active); that for `Cc1ccccc1CNC(=O)CCCn1c(=O)c2cccn2c2ccccc21`, 9.52 µM (active).
Turning to `O=C(O)[C@@H]1CCCN1`, the “activity change, negative = inhibition” value is 7.7%.
With `CC1(C#N)CCN(c2c(C(=O)N3CCC(C(=O)C4CC4)CC3)cnc3c(F)cc(F)cc23)CC1`, the Potency was 9.52 µM (active).
On the same count and under the same terms, next, `Cc1ccc(-n2nc3c(N4CCCC(C(=O)NCc5ccccc5C)C4)nnc(C)c3c2C)cc1` (stereo not given): 2.68 µM (active).
Still for that read-out and setting: the result for `Cc1ccc(Nc2nc3ccccc3c3nnc(C)n23)c(C)c1` reads 5.35 µM (active); that for `Cc1ccc(-n2c(SCc3ccccc3F)nc3[nH]ncc3c2=O)cc1C`, 13.5 µM (active).
Same read-out and setting: the result for `NC(=O)c1ccc(Cc2c(-c3cccc(-c4ccccc4)c3)[nH]n(-c3nc(C(=O)O)cs3)c2=O)cc1` reads 26.8 µM (active); that for `Cc1cccc2nc(-c3ccccn3)c(Nc3ccc(F)cc3)n12`, 1.2 µM (active).
`CC(C)c1ccc(-n2ncc3c(=O)n(CC(=O)Nc4cc(F)ccc4Cl)cnc32)cc1`: the Potency is 3.79 µM (active).
Same read-out and setting: next, `CN1C(=O)c2ccccc2Sc2ccc(NC(=O)Cc3ccc(Cl)cc3)cc21`: 12 µM (active); `CCc1ccc(-n2c(SCc3ccccc3F)nc3[nH]ncc3c2=O)cc1`: 4.77 µM (active).
Regarding `CCOC(=O)c1ccc(NC(=O)c2cc(=O)c3ccc(C)c(C)c3o2)cc1`, the “activity change, negative = inhibition” value is -27.1%.
Still for that read-out and setting: next, `COc1ccc(Br)c2c1-c1nc(NC(=O)c3ccccc3SC)sc1C2`: -20.1%.
Consider `Cc1cc(C)c(Cn2c3ccccc3c3cnn(CC(=O)NCc4ccccn4)c(=O)c32)c(C)c1`, for which the Potency was 10.7 µM (active).
Consider `CC1(C)CC1C(=O)NC(=CCCCCSCC(N)C(=O)O)C(=O)O` (stereo not given), for which the “activity change, negative = inhibition” value is 5.96%.
Regarding `COc1cccc(Cn2c(SCC(=O)N3CCN(c4ccc(F)cc4)CC3)nc3ccccc32)c1`, the Potency was 2.13 µM (active).
